For 26 compounds, composite z-score results are on record in PubChem BioAssay.

Molecules are shown by their SMILES.

In this test the test system is wheat germ agglutinin (Triticum aestivum), Alexa647-labelled. As to the kind of experiment: Alexa647-WGA lectin binding to printed small molecules – biochemical, small-molecule microarray, 635/667 nm fluorescence, artefact control for SMM control-protein annotation, profiling panel (AID 1140).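 Note: score merges 667 nm feature emission with signal to noise over triplicate slides.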 The settings on record: WGA-A647 binding, 635 nm fluorescence, higher = more signal.
As to `C=C[C@@H](COC(C)=O)N(Cc1ccc([N+](=O)[O-])cc1)S(=O)(=O)c1ccc(Br)cc1`, the composite z-score was determined as 1.09.

For the compound `O=C1O[C@@H](c2ccccc2)[C@@H](c2ccccc2)N2[C@@H](c3ccc(O)cc3)[C@]3(C(=O)Nc4ccc(C#CC5(O)CCCCCC5)cc43)[C@@H](C(=O)N3CCCCCCC3)[C@H]12`, the composite z-score was found to be 1.4.

With `COC(=O)C[C@@H]1C[C@H](C)[C@]2(O1)C(=O)N(Cc1ccccc1)c1ccc(NC(C)=O)cc12`, the composite z-score is -0.259. As to `CC(C)(C)N1CC=CC23O[C@@H]4C=CCOC(=O)[C@@H]4[C@H]2C(=O)N(CCCCCO)[C@@H]3C1=O` (stereo partly specified), the composite z-score was -1.31.

In turn, `C=CCN1C(=O)[C@]2(O[C@H](CCO)[C@@H]([Si](C)(C)c3ccc(OC)cc3)[C@@H]2C)c2cc(NC(=O)[C@H](C)O)ccc21` came in with a composite z-score of 0.394. Compound `C=CC(=C)C1=CCO[C@@H]1[C@H]1CCCN1S(=O)(=O)c1ccccc1[N+](=O)[O-]` displayed a composite z-score of 0.241.

`COc1ccc(NN2C(C(O)c3ccc(OC)c(OCc4ccccc4)c3)C=CC3C(=O)N(C4CCCCC4)C(=O)C32)cc1` (stereo unspecified): the composite z-score stood at 0.571.

The compound `[N-]=[N+]=NCc1ccccc1[C@@H]1OC(c2ccc(OCCCO)cc2)=N[C@]1(Cc1ccccc1)C(=O)N1CCCCC1` displayed a composite z-score of 0.903.

With `CC(C)(C)N1CC=CC23O[C@@H]4/C=C\CCCOC(=O)C4[C@H]2C(=O)N(CCO)[C@@H]3C1=O` (stereo partly specified), the composite z-score amounted to 0.0851.

Regarding `O=C1O[C@H](c2ccccc2)[C@H](c2ccccc2)N2[C@H]1[C@@H](C(=O)O)[C@]1(C(=O)Nc3ccc(C#CC4=CCCCC4)cc31)[C@H]2c1ccc(OCCO)cc1`, the composite z-score was found to be 1.1. Take `COC(=O)C[C@H]1O[C@]2(C(=O)N(Cc3ccccc3)c3ccc(NC(C)=O)cc32)[C@@H](C)[C@@H]1[Si](C)(C)c1ccc(OC)cc1`: the composite z-score stood at 0.657. Take `CC(C)CNC(=O)[C@@H]1c2ccccc2C(=O)N(Cc2cc(C(F)(F)F)cc(C(F)(F)F)c2)[C@H]1c1ccc(CO)cc1`: the composite z-score amounted to 0.204. Then `COc1ccccc1CN1C(=O)c2ccccc2[C@@H](C(=O)NCCN2CCOCC2)[C@@H]1c1ccc(CO)cc1`, with 0.285. Compound `NCCCCCCNC(=O)[C@H]1C[C@H]2C(=O)NCC(=O)N2[C@H]1c1cccc(OCCO)c1` had a composite z-score of 1.08. As to `COCCOC(=O)N1C(=O)[C@@]2(c3ccccc31)[C@H](C(=O)NC[C@H](O)c1ccccc1)[C@H]1C(=O)O[C@H](c3ccccc3)[C@H](c3ccccc3)N1[C@@H]2c1ccc(OCCO)cc1`, the composite z-score is 0.387. With `CC(C)N1CC=CC23O[C@@H]4C=CCOC(=O)[C@@H]4[C@H]2C(=O)N(CCO)[C@@H]3C1=O` (stereo partly specified), the composite z-score is -0.249.

Compound `COC(=O)[C@@]1(Cc2ccccc2)[C@H]2c3cc(C(=O)N4CCCC4)n(C)c3C[C@H]2CN1C(=O)c1ccccc1` registered a composite z-score of 1.06. To `O=C1[C@]2(CO)C=C(Br)[C@@H](C[C@@H]2c2ccccc2)[C@@]12CO2` belongs 0.492; to `CCCCC(O)C1C=CC2C(=O)N(C3CCCCC3)C(=O)C2N1Nc1ccc(OC)cc1` (stereo unspecified), 1.14. For the compound `COc1ccc(C(O)C2C=CC3C(=O)N(c4ccccc4)C(=O)C3N2Nc2ccc([N+](=O)[O-])cc2)cc1OCc1ccccc1` (stereo unspecified), the composite z-score was determined as 1.45.

Consider `Cc1ccc(S[C@]2(C(=O)NCc3ccccc3)CC(=O)N(Cc3ccccc3)[C@@H]2c2ccc(CO)cc2)cc1`, for which the composite z-score was -0.425. To `C=C(COC)/C(=C/C[C@H](OC(=O)c1ccncc1)c1cccc(OCCO)c1)c1cc(C(=O)OC)ccc1OC` belongs 0.0332; to `COC(=O)[C@@]1(Cc2ccccc2)[C@H]2c3cc(C(=O)N(C)C)n(Cc4cc(C)n(C)n4)c3C[C@H]2CN1C(=O)c1ccccc1`, 0.889. With `COC(=O)[C@@]1(Cc2ccccc2N=[N+]=[N-])COC(c2ccc(OCCCO)cc2)=N1`, the composite z-score came to 0.439. Turning to `CN1CCC(CCCO)=CC1c1ccc(CN2CCCC2)cc1` (stereo unspecified), the composite z-score was 1.18. Then `CC(=CC1CCCCC1)[C@@H](NC(=O)c1ccc(C(F)(F)F)cc1)c1ccc(-c2ccccc2)cc1`, with 0.165.
